Data: the supplement of paper PMC10849652
The full data set covers some 7,900 targets. This sample favours those with a hit. About 0.6% of all pairs of compound and target were hits. A number with no mark means an inactive call.

Compound: c1cn2cc(-c3ccc4cn[nH]c4c3)nc(Nc3ccc(N4CCOCC4)cc3)c2n1 [entospletinib]
Assay: log2 fold change, soluble protein after heating vs DMSO (PISA); higher = thermal stabilisation; K562 cells, 10 uM, 30 min; active = over 0.2 and 3.5 SD of the protein, either way, in both replicates (recomputed)
Procedure, shortened: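 Soluble protein was quantified by TMTpro 16plex LC-MS/MS after channel sums were equalised. It was obtained as the supernatant after 21,000xg for 90 min from pooled aliquots of K562 cells (2×10^6 cells/mL, 10 μM compound, 30 min) heated for 3 min across 48°C-58°C and extracted in PBS with 0.5% NP-40 at 4°C. Thermal stability values are relative to control samples and come from duplicates. They are given as log2 fold changes.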

UniProt Q562R1, sequence (Q562R1 whole entry, looked up): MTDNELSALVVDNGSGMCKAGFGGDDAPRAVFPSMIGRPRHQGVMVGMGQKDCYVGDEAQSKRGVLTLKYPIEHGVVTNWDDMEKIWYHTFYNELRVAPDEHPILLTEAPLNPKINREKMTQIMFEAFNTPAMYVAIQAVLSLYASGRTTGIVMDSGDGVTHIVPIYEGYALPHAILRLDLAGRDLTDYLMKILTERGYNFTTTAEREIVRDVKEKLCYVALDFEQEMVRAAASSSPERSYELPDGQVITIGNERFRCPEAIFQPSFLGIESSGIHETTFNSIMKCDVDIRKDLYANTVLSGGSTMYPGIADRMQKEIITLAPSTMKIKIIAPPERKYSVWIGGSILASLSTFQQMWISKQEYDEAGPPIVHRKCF
UniProt Q9HC16, sequence (Q9HC16 whole entry, looked up): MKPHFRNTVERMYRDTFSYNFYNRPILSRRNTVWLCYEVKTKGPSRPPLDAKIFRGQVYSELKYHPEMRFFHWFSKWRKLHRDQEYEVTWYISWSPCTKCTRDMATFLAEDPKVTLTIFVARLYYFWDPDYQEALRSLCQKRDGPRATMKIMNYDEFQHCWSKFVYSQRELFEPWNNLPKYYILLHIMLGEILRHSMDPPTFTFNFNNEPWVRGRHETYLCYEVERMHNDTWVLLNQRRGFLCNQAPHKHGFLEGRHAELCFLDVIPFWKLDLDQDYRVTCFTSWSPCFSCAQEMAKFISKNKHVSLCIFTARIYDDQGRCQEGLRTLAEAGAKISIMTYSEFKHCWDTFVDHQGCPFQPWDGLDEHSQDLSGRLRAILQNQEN
UniProt Q10589, sequence (Q10589 whole entry, looked up): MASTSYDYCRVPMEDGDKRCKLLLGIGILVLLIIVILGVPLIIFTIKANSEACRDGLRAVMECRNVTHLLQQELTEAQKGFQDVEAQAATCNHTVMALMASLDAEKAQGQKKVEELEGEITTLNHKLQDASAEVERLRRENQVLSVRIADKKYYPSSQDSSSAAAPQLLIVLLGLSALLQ
UniProt P35612, sequence (P35612 whole entry, looked up): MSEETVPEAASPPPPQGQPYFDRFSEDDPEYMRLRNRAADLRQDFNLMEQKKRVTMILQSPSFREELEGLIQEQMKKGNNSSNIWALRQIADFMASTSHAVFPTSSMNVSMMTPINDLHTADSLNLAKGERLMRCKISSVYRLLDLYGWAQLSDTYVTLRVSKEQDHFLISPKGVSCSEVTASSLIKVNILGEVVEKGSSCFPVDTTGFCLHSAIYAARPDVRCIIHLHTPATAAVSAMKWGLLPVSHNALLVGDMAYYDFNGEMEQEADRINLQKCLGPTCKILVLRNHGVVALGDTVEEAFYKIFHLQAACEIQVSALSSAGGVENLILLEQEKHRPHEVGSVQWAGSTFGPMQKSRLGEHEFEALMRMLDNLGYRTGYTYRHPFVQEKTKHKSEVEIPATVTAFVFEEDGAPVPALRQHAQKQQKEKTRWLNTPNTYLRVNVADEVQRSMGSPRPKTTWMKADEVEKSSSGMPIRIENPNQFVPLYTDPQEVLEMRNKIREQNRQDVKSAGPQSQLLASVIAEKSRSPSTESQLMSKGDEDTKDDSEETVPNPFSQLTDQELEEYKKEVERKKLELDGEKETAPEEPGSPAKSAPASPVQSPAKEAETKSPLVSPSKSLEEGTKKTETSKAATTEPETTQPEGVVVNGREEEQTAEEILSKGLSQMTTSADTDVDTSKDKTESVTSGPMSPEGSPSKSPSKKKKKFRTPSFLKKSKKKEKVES
UniProt Q14CW9, sequence (Q14CW9 whole entry, looked up): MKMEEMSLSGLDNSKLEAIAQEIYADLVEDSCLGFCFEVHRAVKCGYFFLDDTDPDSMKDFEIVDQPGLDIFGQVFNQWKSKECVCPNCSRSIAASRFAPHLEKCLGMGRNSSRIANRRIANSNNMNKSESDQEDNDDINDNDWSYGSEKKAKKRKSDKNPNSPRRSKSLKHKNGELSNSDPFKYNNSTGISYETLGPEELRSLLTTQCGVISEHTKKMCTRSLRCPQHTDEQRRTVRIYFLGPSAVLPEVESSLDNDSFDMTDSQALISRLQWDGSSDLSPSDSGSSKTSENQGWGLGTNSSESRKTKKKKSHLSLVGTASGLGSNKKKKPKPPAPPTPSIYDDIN
UniProt Q9Y6D6, sequence (Q9Y6D6 whole entry, looked up): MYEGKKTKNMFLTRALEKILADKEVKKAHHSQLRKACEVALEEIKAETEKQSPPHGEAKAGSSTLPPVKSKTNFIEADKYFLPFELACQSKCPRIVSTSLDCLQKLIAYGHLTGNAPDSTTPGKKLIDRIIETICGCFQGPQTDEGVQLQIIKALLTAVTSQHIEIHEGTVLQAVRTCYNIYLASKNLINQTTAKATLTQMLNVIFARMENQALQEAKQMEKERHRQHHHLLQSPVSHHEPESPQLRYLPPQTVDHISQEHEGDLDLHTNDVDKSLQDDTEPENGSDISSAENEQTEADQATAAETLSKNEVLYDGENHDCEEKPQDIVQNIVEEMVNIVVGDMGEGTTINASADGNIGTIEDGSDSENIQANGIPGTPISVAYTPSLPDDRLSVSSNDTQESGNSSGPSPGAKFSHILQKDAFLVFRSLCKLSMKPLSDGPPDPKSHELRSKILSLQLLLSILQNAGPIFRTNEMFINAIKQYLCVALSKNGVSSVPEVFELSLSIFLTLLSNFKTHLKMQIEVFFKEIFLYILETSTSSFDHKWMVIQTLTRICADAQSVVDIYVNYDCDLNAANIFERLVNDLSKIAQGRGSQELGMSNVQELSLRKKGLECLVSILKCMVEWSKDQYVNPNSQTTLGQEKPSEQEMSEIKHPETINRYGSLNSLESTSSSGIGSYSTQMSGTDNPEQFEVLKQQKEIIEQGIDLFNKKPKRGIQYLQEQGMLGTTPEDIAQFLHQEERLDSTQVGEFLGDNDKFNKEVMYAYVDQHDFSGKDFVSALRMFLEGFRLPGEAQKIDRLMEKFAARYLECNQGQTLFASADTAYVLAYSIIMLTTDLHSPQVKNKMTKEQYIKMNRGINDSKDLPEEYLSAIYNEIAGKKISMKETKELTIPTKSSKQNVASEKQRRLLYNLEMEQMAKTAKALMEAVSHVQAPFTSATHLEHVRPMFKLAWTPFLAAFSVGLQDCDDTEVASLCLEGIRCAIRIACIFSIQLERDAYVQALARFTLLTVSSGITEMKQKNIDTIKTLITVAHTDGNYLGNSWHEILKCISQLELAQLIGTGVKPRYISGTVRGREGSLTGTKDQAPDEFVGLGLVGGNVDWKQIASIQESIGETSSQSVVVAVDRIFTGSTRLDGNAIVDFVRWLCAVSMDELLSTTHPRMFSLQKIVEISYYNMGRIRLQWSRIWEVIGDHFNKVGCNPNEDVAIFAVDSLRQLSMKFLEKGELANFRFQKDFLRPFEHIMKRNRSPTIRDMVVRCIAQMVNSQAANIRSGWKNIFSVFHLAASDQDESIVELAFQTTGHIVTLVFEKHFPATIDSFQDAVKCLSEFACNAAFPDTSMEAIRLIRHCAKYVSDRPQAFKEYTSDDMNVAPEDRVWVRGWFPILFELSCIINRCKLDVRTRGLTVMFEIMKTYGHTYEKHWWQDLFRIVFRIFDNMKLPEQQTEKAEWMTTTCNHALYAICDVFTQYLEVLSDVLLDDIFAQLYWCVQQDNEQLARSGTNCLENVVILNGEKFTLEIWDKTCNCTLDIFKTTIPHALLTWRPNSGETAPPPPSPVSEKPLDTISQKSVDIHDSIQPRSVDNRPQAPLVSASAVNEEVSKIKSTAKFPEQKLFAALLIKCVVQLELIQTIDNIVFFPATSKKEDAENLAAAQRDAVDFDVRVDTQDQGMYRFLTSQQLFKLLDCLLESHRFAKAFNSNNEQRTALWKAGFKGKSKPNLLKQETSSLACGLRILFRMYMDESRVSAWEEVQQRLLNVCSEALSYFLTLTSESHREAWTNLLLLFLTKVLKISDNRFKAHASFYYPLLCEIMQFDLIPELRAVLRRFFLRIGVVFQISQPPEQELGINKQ
UniProt P15291, sequence (P15291 whole entry, looked up): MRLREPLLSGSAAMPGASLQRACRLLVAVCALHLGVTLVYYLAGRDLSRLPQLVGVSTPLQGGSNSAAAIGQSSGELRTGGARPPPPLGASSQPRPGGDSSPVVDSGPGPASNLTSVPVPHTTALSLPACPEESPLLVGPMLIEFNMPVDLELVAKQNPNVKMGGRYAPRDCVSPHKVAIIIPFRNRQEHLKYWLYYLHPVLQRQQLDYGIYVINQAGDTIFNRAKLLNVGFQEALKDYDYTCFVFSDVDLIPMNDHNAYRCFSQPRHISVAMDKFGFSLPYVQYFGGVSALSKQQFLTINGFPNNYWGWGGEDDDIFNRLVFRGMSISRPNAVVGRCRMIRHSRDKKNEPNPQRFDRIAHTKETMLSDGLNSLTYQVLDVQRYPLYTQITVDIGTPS
UniProt P42331, sequence (P42331 whole entry, looked up): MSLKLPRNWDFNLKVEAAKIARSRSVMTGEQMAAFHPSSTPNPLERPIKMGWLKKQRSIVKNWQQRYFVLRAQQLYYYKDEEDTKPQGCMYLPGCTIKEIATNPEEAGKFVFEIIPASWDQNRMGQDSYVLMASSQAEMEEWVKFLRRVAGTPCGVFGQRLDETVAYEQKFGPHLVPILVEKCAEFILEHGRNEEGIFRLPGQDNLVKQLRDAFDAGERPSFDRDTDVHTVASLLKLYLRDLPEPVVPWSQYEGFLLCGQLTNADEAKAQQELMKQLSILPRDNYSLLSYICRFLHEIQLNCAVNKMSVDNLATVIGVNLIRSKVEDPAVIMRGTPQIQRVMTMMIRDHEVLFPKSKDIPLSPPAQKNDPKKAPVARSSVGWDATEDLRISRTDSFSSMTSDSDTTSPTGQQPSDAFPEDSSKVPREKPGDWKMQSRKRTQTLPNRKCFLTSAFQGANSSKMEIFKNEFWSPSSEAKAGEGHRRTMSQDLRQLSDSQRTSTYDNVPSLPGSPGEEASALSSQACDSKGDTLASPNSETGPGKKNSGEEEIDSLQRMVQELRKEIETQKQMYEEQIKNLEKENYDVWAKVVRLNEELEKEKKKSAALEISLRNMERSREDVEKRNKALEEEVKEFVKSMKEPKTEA

Row | Target | log2 fold change
1 | ARAF (UniProt P10398) | -0.003
2 | B4GALT1 (UniProt P15291) | 0.039
3 | ACTBL2 (UniProt Q562R1) | 0.103
4 | ATP1A4 (UniProt Q13733) | -0.065
5 | ARHGAP25 isoform 4 (UniProt P42331) | 0.073
6 | BZW1 isoform 3 (UniProt Q7L1Q6) | 0.03
7 | BRD4 (UniProt O60885) | 0.065
8 | BRD8 (UniProt Q9H0E9) | 0.031
9 | ADD2 (UniProt P35612) | -0.008
10 | ACSF3 (UniProt Q4G176) | -0.059
11 | APOBEC3G (UniProt Q9HC16) | 0.126
12 | ATXN7L3 isoform 2 (UniProt Q14CW9) | 0.494
13 | AHCYL1 (UniProt O43865) | 0.072
14 | ANP32E (UniProt Q9BTT0) | 0
15 | APAF1 (UniProt O14727) | -0.099
16 | AGPAT5 (UniProt Q9NUQ2) | 0.114
17 | AFDN isoform 5 (UniProt P55196) | -0.041
18 | ANAPC2 (UniProt Q9UJX6) | -0.001
19 | BST2 (UniProt Q10589) | -0.009
20 | BLVRB (UniProt P30043) | 0.069
21 | BUB1B isoform 3 (UniProt O60566) | -0.016
22 | ARFGEF1 (UniProt Q9Y6D6) | -0.009
